Measurements as given in publication PMC5540273 (PLoS ONE, 2017).

Legend:
Settings in all cases: concentration: 1 μM, replicates: in singlicate; n = 1
ERK1 = test system: T1, ERK1
T1 construct: gene MAPK3

ERK2 = test system: T2, ERK2
T2 construct: gene MAPK1

ERK3 = test system: T3, ERK3
T3 construct: gene MAPK6

ERK4 = test system: T4, ERK4
T4 construct: gene MAPK4

ERK5 = test system: T5, ERK5
T5 construct: gene MAPK7

ERK8 = test system: T6, ERK8
T6 construct: gene MAPK15

ERN1 = test system: ERN1
FAK = test system: T7, FAK
T7 construct: gene PTK2

FER = test system: FER
FES = test system: FES
FGFR1 = test system: FGFR1
FGFR2 = test system: FGFR2
FGFR3 = test system: FGFR3
FGFR4 = test system: FGFR4
FGR = test system: FGR
FLT1 = test system: FLT1
FLT3-autoinhibited = test system: FLT3-autoinhibited
FLT3 = test system: FLT3
FLT4 = test system: FLT4
FRK = test system: FRK
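Also: KINOMEscan kinase panel screen.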

| Compound | %Inh (ERK1) | %Inh (ERK2) | %Inh (ERK3) | %Inh (ERK4) | %Inh (ERK5) | %Inh (ERK8) | %Inh (ERN1) | %Inh (FAK) | %Inh (FER) | %Inh (FES) | %Inh (FGFR1) | %Inh (FGFR2) | %Inh (FGFR3) | %Inh (FGFR4) | %Inh (FGR) | %Inh (FLT1) | %Inh (FLT3-autoinhibited) | %Inh (FLT3) | %Inh (FLT4) | %Inh (FRK) |
| --- | --- | --- | --- | --- | --- | --- | --- | --- | --- | --- | --- | --- | --- | --- | --- | --- | --- | --- | --- | --- |
| COc1cc(Nc2nccc(N3CCC(NS(=O)(=O)c4ccc(NC(C)=O)cc4)CC3)n2)cc(OC)c1OC [GSK1379825] | 0% | 0% | 83% | 0% | 0% | 29% | 0% | 0% | 6% | 48% | 17% | 71% | 59% | 69% | 50% | 53% | 73% | 92% | 71% | 35% |
| Cc1ccc(NC(=O)c2ccnc(N3CCCCC3)c2)cc1-c1ccc(C(=O)NCC2CC2)cc1 [GW775610] | 37% | 9% | 0% | 21% | 6% | 0% | 70% | 0% | 4% | 4% | 4% | 10% | 2% | 0% | 0% | 36% | 6% | 72% | 0% | 32% |
| Cl.Cl.NCC(NC(=O)c1cc(-c2cccnc2)c(-c2ccnc3[nH]ccc23)s1)c1ccccc1 (stereo not drawn) [GSK1323434] | 0% | 8% | 3% | 33% | 0% | 16% | 6% | 0% | 50% | 44% | 8% | 0% | 39% | 6% | 42% | 17% | 0% | 5% | 0% | 15% |
| Cl.Cl.NC(CNC(=O)c1cc(Br)c(-c2ccnc3[nH]ccc23)s1)c1ccccc1 (stereo not drawn) [GSK1322949] | 4% | 0% | 4% | 27% | 0% | 24% | 13% | 83% | 10% | 0% | 45% | 39% | 26% | 29% | 14% | 64% | 1% | 90.9% | 17% | 0% |
| COc1cc(Nc2ccnc3cc(-c4ccncc4)ccc23)cc(OC)c1OC.Cl [GW494610] | 0% | 0% | 5% | 0% | 0% | 22% | 10% | 0% | 26% | 0% | 23% | 14% | 15% | 0% | 81% | 21% | 0% | 3% | 0% | 44% |
| CCNC(=O)/C=C/c1n[nH]c2cc(Sc3ccccc3C(=O)NC)ccc12 | 8% | 43% | 13% | 15% | 3% | 28% | 15% | 0% | 4% | 24% | 79% | 74% | 68% | 14% | 71% | 99.9% | 26% | 31% | 99.5% | 31% |
| Nc1cccc(-c2ccc3c(N)n[nH]c3c2)c1 [GSK2193613] | 0% | 0% | 11% | 14% | 0% | 15% | 4% | 16% | 11% | 16% | 74% | 0% | 0% | 0% | 23% | 14% | 0% | 14% | 0% | 0% |
| CC(C)NCC(Cc1ccccc1)NC(=O)c1cc(Br)c(-c2ccnc3[nH]ccc23)s1.Cl.Cl (stereo not drawn) [GSK1383281] | 11% | 0% | 0% | 0% | 0% | 2% | 0% | 20% | 0% | 0% | 86% | 62% | 60% | 64% | 16% | 65% | 0% | 68% | 48% | 0% |
| CSc1ccc(NC2=C(c3ccc(Cl)cc3)C(=O)NC2=O)cc1 [SB-317658] | 9% | 29% | 11% | 0% | 0% | 13% | 47% | 7% | 0% | 29% | 0% | 9% | 6% | 0% | 29% | 5% | 5% | 1% | 3% | 0% |
| CC(C)c1nc(-c2ccc(F)c(NS(=O)(=O)c3c(F)cccc3F)c2)c(-c2ccnc(Nc3ccc(N4CCOCC4)nc3)n2)s1 [GSK1804250] | 8% | 0% | 1% | 0% | 10% | 38% | 49% | 0% | 41% | 15% | 24% | 11% | 8% | 0% | 97.7% | 88% | 0% | 12% | 97.3% | 89% |
| O=C(O)C(F)(F)F.O=c1[nH]ccc2nc(N[C@@H]3CCNC3)nc(Nc3ccc4c(c3)S(=O)(=O)CC4)c12 [GSK2181306] | 55% | 61% | 78% | 28% | 17% | 5% | 39% | 84% | 75% | 16% | 4% | 33% | 21% | 0% | 45% | 32% | 79% | 61% | 42% | 26% |
| O=C(Nc1n[nH]c2nc(-c3ccccc3O)ccc12)C1CC1 [SB-711880] | 0% | 0% | 0% | 0% | 0% | 82% | 0% | 0% | 0% | 0% | 31% | 0% | 0% | 3% | 0% | 3% | 0% | 28% | 0% | 0% |
| CN(c1ccc(NC(=O)N2CCN(CCCN3CCOCC3)CC2)cc1)c1ccnc(Nc2ccc(CS(C)(=O)=O)cc2)n1.Cl [GW830899] | 0% | 0% | 0% | 8% | 0% | 0% | 0% | 34% | 10% | 0% | 0% | 9% | 8% | 5% | 35% | 73% | 75% | 92.7% | 38% | 32% |
| CN(C)c1ncnc2nc[nH]c12 [SKF-31736] | 0% | 0% | 0% | 0% | 0% | 14% | 48% | 0% | 0% | 0% | 0% | 0% | 0% | 0% | 0% | 0% | 0% | 0% | 0% | 0% |
| Cc1ccc(-c2ccc3occ(-c4ccc(S(C)=O)cc4)c3c2)nn1 (stereo not drawn) | 0% | 7% | 0% | 0% | 0% | 1% | 1% | 0% | 0% | 5% | 0% | 2% | 4% | 0% | 15% | 0% | 0% | 0% | 0% | 0% |
